Screening results from PubChem BioAssay.
Compounds with a hit are over-represented: about 11% of the library has one in this group of screens.
ALDH1A1 block: ALDH1A1 (human) enzyme inhibition; P00352; Purified ALDH1A1, NADH fluorescence, propionaldehyde substrate; Potency, µM (highest dose often 75.3 µM), inactives show at the top dose activity, negative = inhibition, hits mostly inhibitors; hit rate 7.3% among 220,000; AID 1030; active = well fitted inhibition curve with a large enough effect, not every such curve was filed as active; inconclusive = small, poorly fitted or top-dose-only effect, or another doubt; inactive = no such curve, though single readings can be large or run the other way;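 also: potency is read from the fitted curve at half-maximal effect; plate controls were no enzyme wells and a reference inhibitor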
Target sequence (P00352 whole entry, looked up): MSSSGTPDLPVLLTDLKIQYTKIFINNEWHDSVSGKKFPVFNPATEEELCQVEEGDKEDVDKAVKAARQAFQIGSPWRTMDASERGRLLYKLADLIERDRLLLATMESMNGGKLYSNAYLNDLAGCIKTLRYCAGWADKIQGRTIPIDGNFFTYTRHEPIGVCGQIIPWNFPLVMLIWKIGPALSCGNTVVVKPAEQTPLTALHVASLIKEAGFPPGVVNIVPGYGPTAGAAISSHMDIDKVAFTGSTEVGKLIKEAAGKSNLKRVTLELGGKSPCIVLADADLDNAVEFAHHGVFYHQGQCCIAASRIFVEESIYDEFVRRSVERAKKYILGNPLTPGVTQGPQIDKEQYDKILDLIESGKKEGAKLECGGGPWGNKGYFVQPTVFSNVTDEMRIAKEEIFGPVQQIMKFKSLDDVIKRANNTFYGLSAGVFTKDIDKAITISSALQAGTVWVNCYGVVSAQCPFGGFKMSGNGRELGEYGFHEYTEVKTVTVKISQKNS
HPGD block: inhibitors of human 15-hydroxyprostaglandin dehydrogenase (HPGD); P15428; purified HPGD, NADH fluorescence kinetic, PGE2 substrate; Potency, µM, without a hit: top-dose activity change, negative = inhibition, hits mostly inhibitors; hit rate 4.3% among 150,000; AID 894; active = well fitted inhibition curve with a large enough effect, not every such curve was filed as active; inconclusive = small, poorly fitted or top-dose-only effect, or another doubt; inactive = no such curve, though single readings can be large or run the other way; also: potency is read from the fitted curve at half-maximal effect; % is scaled to controls: 0 for no effect and ±100 for the full control effect
Target sequence (P15428 whole entry, looked up): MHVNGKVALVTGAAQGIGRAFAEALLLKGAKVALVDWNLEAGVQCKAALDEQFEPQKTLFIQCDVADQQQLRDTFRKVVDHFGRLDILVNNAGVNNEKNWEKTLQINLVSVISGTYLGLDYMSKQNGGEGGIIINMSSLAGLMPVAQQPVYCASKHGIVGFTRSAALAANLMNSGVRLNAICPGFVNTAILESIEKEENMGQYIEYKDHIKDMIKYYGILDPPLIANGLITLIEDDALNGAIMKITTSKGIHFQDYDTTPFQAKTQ
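NADH formation kinetics: reaction with 30 uM PGE2 and 1 mM NAD+ (final), 20 nM enzyme, Tris-HCl pH 8 with Tween 20, after 15 min compound preincubation at room temperature. Fluorescence change, last versus first of five reads.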
PNC assembly inh: blocks assembly of the perinucleolar compartment | PC3M PTB-GFP, PNC prevalence imaging, 16 h; stronger effect = lower value | activity change (PNC), negative = inhibition, % at 10 µM | hit rate 3.1% among 140,000;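 active = readout at or below -70, meaning at least 70% loss of cells showing the perinucleolar compartment, a nuclear body marking cancer cells; inconclusive = readout between -30 and a set limit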;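 also: plate controls were DMSO wells for no effect and camptothecin positive control wells for full effect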
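Compounds are pinned in duplicate onto adhered PC3M cells stably expressing GFP-tagged PTB and incubated 16 h at 37 C. Cells are then fixed, nuclei stained with Hoechst, and PNC-positive cells counted.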
HTT ATP protect: cytoprotection in Huntington HTT-Q103 PC12 cell model; PC12 HTT-Q103 induced, cytoprotection, ATP luminescence, 40 h; AID 1471; Potency, µM (doses to about 56.4 µM), inactives show cytoprotection (ATP increase), most hits filed as activators; hit rate 0.14% among 230,000; also: potency is read from the fitted curve at half-maximal effect; % of control where 0% means no effect; nearly all actives have a fitted effect of over 45% in size
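Compounds added alongside 100 nM tebufenozide, which induces toxic Q103 huntingtin exon 1-GFP in stable PC12 cells; surviving cells quantified by luminescent ATP measurement. Medium: phenol red-free DMEM, 5% equine and 5% calf serum.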
HTT aggregate: mutant huntingtin aggregation inhibition | PC12 HttQ103-GFP aggregates, Acumen cytometry, 40 h | Potency, µM (series often up to 46.1 µM), inactives show top-dose activity change, negative = inhibition, most hits filed as inhibitors | hit rate 1.1% among 220,000; also: potency is read from the fitted curve at half-maximal effect; % is scaled to controls: 0 for no effect and ±100 for the full control effect; nearly all actives have a fitted effect of over 60% in size
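Aggregate formation scored by laser-scanning cytometer (488 excitation, 500–530 emission) in lysed PC12 cells expressing Q103-GFP after 100 nM tebufenozide induction; library tested in dose series, with ATPLite reagent added in the multiplex.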
CBFb-RUNX1 inh: blocks binding between human CBF-beta and RUNX1; Q01196+Q13951; AlphaScreen CBFb-His/RUNX1-biotin binding, biochemical; Potency, µM (top dose mostly 59.8 µM), inactives show at the highest dose activity, negative = inhibition, most hits filed as inhibitors; 230,000 tested, under 10 active; AID 1477; also: % of control where 0% means no effect
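Room-temperature protein-protein interaction test with 30 nM each of His-tagged CBF-beta and biotinylated RUNX1, 15 min with compound, then 90 min with nickel plus streptavidin beads. Signal read in AlphaScreen mode.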
The depositor's hits bear a star; u = inconclusive; x = not tested or not shown; [ ] = dose if it differs, or a comment. Unless noted, calls follow the shape of the dose curve; as a rule, active = well fitted curve in the direction sought with a large enough effect; inconclusive = small, poorly fitted or top-dose-only effect, or another doubt; inactive = no such curve, though single readings can be large; an effect the other way counts as inactive or inconclusive.

SMILES | ALDH1A1 block | HPGD block | PNC assembly inh | HTT ATP protect | HTT aggregate | CBFb-RUNX1 inh
CCCC[C@H]1CCCO[C@@](C(=O)NCc2ccc(C)o2)(C(F)(F)F)C1 | x | x | x | x | x | 2%
O=[N+]([O-])c1ccc(S(=O)(=O)CC(CN2CCCCC2)N2CCCCC2)cc1 (configuration not stated) | 7.1µM* | x | x | x | 12% | 9%
CC(=O)c1c(C)[nH]c(C(=O)N2CCCCCC2)c1C | -6% | 13µM* | -13 | 12% | 2% | 5%
CSc1ccccc1NC(=O)CN(C)CC(=O)Nc1cc(C)ccc1C | -17% | -7% | 14 | 6%[10 µM] | 3% | -6%
O=C(O)Cc1cn(Cc2ccc(F)cc2)c2ccccc12 | -5% | x | x | -18%[10 µM] | -3% | -27%
O=C(N/N=C(\CC(=O)c1cccs1)C(F)(F)F)c1cccnc1 | 20µM* | x | x | 8%[10 µM] | -1%[9.22 µM] | 1%
CN(C)c1ccc(-c2ccc3ncnc(-n4ccnc4)c3c2)cc1 | u | x | x | 3.2µM* | x | x
CC(C)(C)OC(=O)N1CCC(c2cc(=O)n3[nH]cc(C(=O)Nc4ccc(F)c(Cl)c4)c3n2)CC1 | x | x | x | -10%[10 µM] | -1%[9.22 µM] | 3%
COC(=O)C1=C[C@@H](C(=O)OC)C2C3=C(C(=O)[C@]2(C)NC(=O)c2ccccc2)[C@H](C)n2c(=O)n(C)c(=O)n2[C@@H]3C1 (some centres not stated) | x | x | x | x | x | 27%
CSc1sc(C(=O)N(C)C)c2c1S(=O)(=O)N(C)c1ccccc1-2 | x | x | x | -12%[10 µM] | -19%[9.22 µM] | 3%
COc1cc2[nH]c(=S)n(CC3CCCO3)c(=O)c2cc1OC (configuration not stated) | 7.9µM* | -2% | 20 | -9% | 5% | 0%
C=CCn1c(-c2ccc(N)cc2)nc2ccccc21 | u | u | 0 | -27% | -1% | -2%
COc1cccc(Cn2c(=O)c(-c3ccccc3)nc3cnc(N4CCNCC4)nc32)c1 | u | x | x | -24% | x | x
C(=N\Nc1nc2ccccc2[nH]1)/c1cccs1 | 2.8µM* | x | 4 | -94% | u | 5%
C[C@@H]1CCCN(CP(=O)(c2ccccc2)c2ccccc2)C1 | 2%[13.5 µM] | -8% | x | -1%[10 µM] | x | x
COc1ccc(CNC(=O)CSc2ccsc2[N+](=O)[O-])cc1 | 14µM* | x | x | x | 27% | 0%
C[C@@H]1/C(=N/O)CC2C[C@@H]1C2(C)C | 11µM* | -5% | x | x | x | x
COc1ccc(S(=O)(=O)N2CCCCCC2)cc1C(=O)OCc1c(C)noc1C | 14µM* | 1% | 28 | 8% | 4% | 9%
O=C(COc1ccc([N+](=O)[O-])cc1Cl)NCC1CCCO1 (configuration not stated) | -2% | x | x | -36% | 10% | 10%
O=S(=O)(N/N=C1/CCCc2ccccc21)c1ccc(Br)cc1 | 14µM* | -10% | 52 | 12%[10 µM] | -23% | 16%
CC(/C=N/n1c(-c2ccc(C)cc2)n[nH]c1=S)=C\c1ccco1 | u | 2.5µM* | -5 | 17%[10 µM] | 14% | -14%
CC(=O)Nc1cc(OC(=O)c2ccco2)cc(OC(=O)c2ccco2)c1 | 13% | -9% | 8 | 5% | 2% | -10%
Cc1noc(C)c1-c1nccc(-n2ccnc2)n1 | 3% | -10% | x | 3% | x | x
CCCCNC(=O)N1CCc2ccccc2C1 | 2% | -6% | -114* | x | 14% | 12%
N/C(=N\OC(=O)c1ccc(Cl)cc1Cl)c1cccnc1 | u | x | x | -32%[10 µM] | -7%[9.22 µM] | 5%
SMILES | ALDH1A1 block | HPGD block | PNC assembly inh | HTT ATP protect | HTT aggregate | CBFb-RUNX1 inh
O=C(C/C=N/OCc1ccccc1F)c1cnc(-c2ccc(Cl)cc2)s1 | 22µM* | -14% | -11 | -2% | 18% | -10%
CNC1C(OC2C(O[C@@H]3C(O)C(O)[C@@H](N=C(N)N)C(O)C3N=C(N)N)OC(C)[C@@]2(O)CO)OC(CO)C(O)C1O (some centres not stated) | 1% | -10% | x | u | 16% | 1%
COc1cccc(C(=O)Nc2sc3c(c2C#N)CCN(C(C)=O)C3)c1 | 8.9µM* | x | x | -78% | -10% | 3%
O=C(C1CCC(CNS(=O)(=O)c2cccc3cccnc23)CC1)N1CCCC1 (configuration not stated) | -8% | 6.3µM* | u | -5% | 8% | -1%
CCN(CC)c1ccc(Nc2nc(N3CCOCC3)c3ccccc3n2)cc1 | u | -22% | 36 | -4% | 7.9µM* | u
COC(=O)c1c(N)n(-c2ccc(NC(C)=O)cc2)c2nc3ccccc3nc12 | u | u | -29 | 0% | -18% | 5%
COc1cccc(N=Nc2c(=O)[nH]n3c(=O)cc(C)[nH]c23)c1 | -11% | 14µM* | -7 | -4% | -1% | -6%
O=C(CCl)N(c1ccccc1)c1c[nH]c2ccccc12 | u | x | -6 | -14% | -13% | 1%
Cc1cnc(NC(=O)Cc2c[nH]c3ccccc23)s1 | 25µM* | x | 18 | -12% | u | 5%
CN1C(=O)C(O)(CC(=O)c2cccs2)c2ccccc21 (configuration not stated) | -3% | x | x | x | x | -1%
Cc1ccc(NC(=O)c2cc(-c3ccccc3)nn2-c2ccccc2)cc1 | u | -25% | -21 | 16%[10 µM] | -10% | 13%
Cc1ccc(C(C#N)c2ccc3c(C(F)(F)F)cc(C(F)(F)F)nc3n2)cc1 (configuration not stated) | -9% | -9% | -24 | -55% | u | u
COc1c(Cl)ccc(Cl)c1C(=O)OCC(=O)O | 22µM* | -11% | 24 | 3% | 10% | 3%
CCOC(=O)c1sc(NC(=O)Nc2ccc(Cl)cc2)cc1C | 7% | -21% | 30 | -6%[10 µM] | 22µM* | -1%
Cc1cccc(C(=O)N/N=C/c2cc(Br)c(Br)o2)c1 | -9% | -10% | 3 | x | -6% | 0%
CCc1cc2c(SCc3nc4sc(C(C)=O)c(C)c4c(=O)[nH]3)ncnc2s1 | u | x | x | 0%[10 µM] | 1%[9.22 µM] | -1%
CC(C)OCCCN1CN(S(=O)(=O)c2ccc(Cl)cc2)c2nc3ccccc3nc21 | 28µM* | -9% | 3 | -10% | -21% | 2%
COc1cc(CNn2nnnc2N)cc(Br)c1OCc1c(Cl)cccc1Cl | 2% | 16µM* | 21 | 16% | u | -4%
N#C/C(=C\c1ccc(C#N)cc1)C(=O)N1CCCC1 | 7.9µM* | x | x | 10%[10 µM] | 20% | -9%
CCOC(=O)CSc1nc2nc(C)cc(C)n2n1 | -2% | -5% | 28 | 6% | 8% | 9%
O=C1CC(SCc2nc3ccccc3[nH]2)C(=O)N1c1cccc(F)c1 (configuration not stated) | 13µM* | -19% | 16 | u | 4µM* | -11%
COc1ccc(COC(=O)C2=C(C)NC(=O)NC2c2ccc(O)c(OC)c2)cc1 (configuration not stated) | 4% | -6% | u | -6%[10 µM] | u | -5%
CCc1ccc(-c2cc(C(=O)N/N=C/c3c[nH]c4ccccc34)[nH]n2)cc1 | -19% | x | x | -119% | u | -18%
